PubChem BioAssay AID504832 (National Center for Advancing Translational Sciences (NCATS), 2011)
Out of some 310,000 compounds screened, about 18,000 (5.8%) were called active. Another 22% or so got no clear call; they are omitted. What follows is part of a selection rich in actives, with near analogues and random picks from the rest. Values without a mark were called inactive. Calls come from the whole dose curve; as a rule, active = well fitted inhibition curve with a large enough effect; inconclusive = small, poorly fitted or top-dose-only effect, or another doubt; inactive = no such curve, though single readings can be large or run the other way.

Assay: Primary qHTS for delayed death inhibitors of the malarial parasite plastid, 48 hour incubation
Conditions: P. falciparum luciferase growth in erythrocytes; series mostly up to 28.7 µM; activity change, negative = inhibition: at the top concentration
How it was run: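 Here the parasites carry a stable luciferase gene and grow inside erythrocytes in Albumax-based RPMI medium with compound for one erythrocytic cycle. Activity is scored as loss of luminescent signal.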
% is set by controls: 0 for no effect and ±100 for the full control effect; potency is the fitted concentration of half-maximal effect.

Structure (SMILES)	activity change, negative = inhibition	Potency
COc1ccccc1NC(=O)C1=C(C)Nc2nnnn2C1c1cccc(Br)c1 (stereo unspecified)	2.75%	
N#C/C(=C\C1=C(N2CCOCC2)C(=C\c2ccccc2)/CC1)C(=O)Nc1ccccc1F	-23.8%	
O=C(CN1CCN(S(=O)(=O)c2ccc(Br)cc2)CC1)Nc1ccccc1C(=O)c1ccccc1		13.1 µM (active)
CC(=O)Nc1ccc(SC[C@H](Cc2ccccc2)N2CC[C@@H](C)CCC2=O)cc1		6.57 µM (active)
Cc1cc(C)n(-c2ccc(NC(=O)C3CCCCN3C(=O)c3cccs3)cc2)n1 (stereo unspecified)	34%	
O=C(CSc1nnc(-c2ccco2)n1CC1CCCO1)c1ccccc1 (stereo unspecified)	15.4%	
COc1ccc(-c2nc(CS(=O)(=O)CC(=O)NCc3cccc(Br)c3)c(C)o2)cc1	3.55%	
CCOc1ccc(NC(=O)NNC(=O)c2ccc(Cl)cc2Cl)cc1	8.64%	
COc1cc(Br)c(-c2sc(Nc3ccccc3)n[n+]2-c2ccccc2)cc1OC	2.26%	
Cc1cc(NC(=O)C(C)SCC(=O)Nc2ccccc2N2CCCCC2)no1 (stereo unspecified)		8.28 µM (active)
CCOC(=O)C(Cc1ccccc1)NC(=O)CCC(=O)c1ccc(OC)cc1 (stereo unspecified)	-19.8%	
Cc1cccc(OCC(=O)Nc2ccc(C(=O)O)cc2NC(=O)COc2cccc(C)c2)c1	24%	
COc1ccc(S(=O)(=O)N2CCN(C(=O)NC3CCCCC3)CC2)cc1	6.95%	
Cc1nnc(SCC(=O)N/N=C/c2cn(-c3ccccc3)nc2-c2ccc(F)cc2)n1-c1ccccc1	-22%	
CCn1c2ccccc2c2cc(NC(=O)COC(=O)c3cc(S(=O)(=O)N4CCCCC4)ccc3Cl)ccc21	32.1%	
Cc1ccc(S(=O)(=O)N2CCN(c3ccccc3)CC2)cc1C	13.1%	
CC1CCCC(C)N1C(=O)COC(=O)COc1ccccc1C#N (stereo unspecified)	26.8%	
Cc1nn(CC(=O)NCCc2ccccc2)c(=O)c2cc3occc3n12	22.7%	
COc1cc(C(=S)N2CCOCC2)cc(OC)c1OC(=O)c1ccc([N+](=O)[O-])cc1[N+](=O)[O-]	34.1%	
COc1ccccc1N1CCN(C(=O)c2c(-c3c(Cl)cccc3Cl)noc2C)CC1		10.4 µM (active)
COc1ccc(CCNC(=O)C2CCCN(S(=O)(=O)c3ccc(OC)cc3)C2)cc1 (stereo unspecified)		9.28 µM (active)
CC(NC(=O)c1cc2cc(Cl)ccc2oc1=N)c1ccccc1 (stereo unspecified)	-10%	
COc1cc(Cl)ccc1OCc1cc(C(=O)N(C)CCc2c(C)n[nH]c2C)no1	-19.3%	
COc1cc(C2NC(=O)NC(c3ccccc3)=C2C(C)=O)c(Br)cc1OCC(N)=O (stereo unspecified)	-7.95%	
CN1C(=O)C2(OCCCO2)c2cc(Cl)ccc21	12.7%	
O=C1c2ccccc2NC(c2ccc(-c3cccc(Cl)c3)o2)N1O (stereo unspecified)	89.3%	

Structure (SMILES)	activity change, negative = inhibition	Potency
Cc1cccc(CN2CCC(CNC(=O)Nc3ccc(F)c(Cl)c3)CC2)c1		10.4 µM (active)
O=C(Nc1ccc(Cl)c(Cl)c1)c1ccccc1NC(=O)C1CC=CCC1C(=O)O (stereo unspecified)	5.71%	
Cc1c(C(C)(C)O)[nH]c2ccc(C#N)cc12	25.6%	
O=C1C=C(c2cccc(Br)c2)C[C@@H](c2ccc(F)cc2)C1		2.94 µM (active)
COCCN(C(=O)CCC(=O)Nc1nccs1)C(C(=O)NCCC(C)C)c1ccc(F)cc1 (stereo unspecified)	-3.76%	
O=C(NCCS(=O)(=O)c1ccc(Br)cc1)c1ccccc1Cl	93.2%	
COc1ccc(-c2n[nH]c(C)c2-c2ccc(OC)c(OC)c2)c(O)c1		13.1 µM (active)
O=C(Cc1ccc2c(c1)CCCC2)Nc1ccccc1Cl		11.7 µM (active)
O=C(Cc1c(O)c2ccccc2[nH]c1=O)NCc1ccccc1	10%	
COc1ccc(C(=O)C2CCCN(S(=O)(=O)c3cccc(C)c3)C2)c(C)c1 (stereo unspecified)	5.74%	
CC1(C(=O)OCC(=O)Nc2ncc(Cl)cc2Cl)CC1(Cl)Cl (stereo unspecified)	1.62%	
CCCCn1c(N)c(N(CCC(C)C)C(=O)COC(=O)c2cccnc2OCC)c(=O)[nH]c1=O	4.51%	
C=CCOc1cccc(C2NC(=O)c3ccccc3O2)c1 (stereo unspecified)	0.379%	
COc1ccc(NC(=O)CSc2nc(SC)ns2)c(OC)c1	152%	
O=C(N/C(=C\c1ccc([N+](=O)[O-])cc1)C(=O)N1CCCCC1)c1ccco1	2.5%	
O=C(C1CCN(Cc2ccc(Cl)cc2)CC1)N1CCN(Cc2ccc3c(c2)OCO3)CC1	-25.3%	
COc1ccc2c(c1)SC(C)CC2=O (stereo unspecified)	10.2%	
Cc1nn(C(=O)c2ccoc2C)c(N)c1-c1ccccc1	23.2%	
COC(=O)c1ccc(CSc2ccc(S(=O)(=O)N3CCCCC3)cn2)cc1	-17.8%	
COc1cccc(C(=O)OCC(=O)c2[nH]c(C)c(C(C)=O)c2C)c1	8.79%	
Cc1ccc(N(C(=O)c2sc(C)nc2C)C(C(=O)NC(C)(C)C)c2ccncc2)cc1 (stereo unspecified)	-12.3%	
CCCCn1c(-c2cccc(C)c2)nc2cc3[nH]c(=O)c(C(C)C)nc3cc21		9.28 µM (active)
CN1c2ccc([N+](=O)[O-])cc2C(C)(C)C12C=Cc1cc(C(=O)O)ccc1O2 (stereo unspecified)	16.2% [at 0.00184 µM]	
COc1ccc(CCn2c(-c3ccco3)nc3nc4ccccc4nc32)cc1OC	-18.5%	
CC[C@]1(c2ccccc2OC)C(=O)N(C(=O)OC)N1C(=O)OC	-64%	
